The values below come from PubChem BioAssay (EPA / NIEHS).

Activity calls are given as the source filed them. The calls were made as follows: active = hit-call score of the fitted dose curve at least 0.9, where 1 is the maximum; inactive = score below 0.9.

In general, AC50 refers to the midpoint of the concentration-response curve, whichever way the signal moves.

The nature of assay [1]: ATG_CRE_CIS: Attagene CIS-FACTORIAL HepG2 Assay for human cAMP Responsive Element (CRE) binding protein 3 (AID 2282926). The conditions noted are these: HepG2 CRE cis-reporter, Attagene multiplexed mRNA; actives raise or lower the signal. Put shortly:
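Induced reporter mRNA from a CRE cis element, measured in HepG2 among many multiplexed units at 24 h. Detection used RT-PCR plus capillary electrophoresis of fluorescent fragments; DMSO served as negative control.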

Assay [2] deals with CCAAT/enhancer-binding protein beta (Homo sapiens) (UniProt P17676). In words: ATG_C_EBP_CIS: Attagene CIS-FACTORIAL HepG2 Assay for human CCAAT/Enhancer Binding Protein (C/EBP) beta (AID 2282927). The note with it: HepG2 Attagene cis-factorial transcription factor reporter; actives raise or lower the signal. Put shortly:
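HepG2 transiently transfected with multiplexed reporter units under cis-regulatory promoters reporting endogenous C/EBPb activity. After 24 h exposure, reporter mRNA assayed by RT-PCR, fluorescent labelling, HpaI digestion and capillary electrophoresis; bidirectional fitting versus DMSO.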

A short description of assay [3]: ATG_CMV_CIS: Attagene CIS-FACTORIAL HepG2 Assay for human CMV (Internal Marker) (AID 2282928).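 Also: endpoint acts as a background internal control marker rather than a target.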 The conditions noted are these: HepG2 CMV promoter reporter, transcription factor profiling; actives raise or lower the signal. The procedure, abridged:
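24 h chemical treatment, HepG2 with transient multi-reporter transfection; RNA → oligo(dT) RT → PCR → 6-FAM extension → HpaI digest → CE fluorescence. Bidirectional fit, DMSO negative control.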

Assay [4] is described as follows: ATG_DR4_LXR_CIS: Attagene CIS-FACTORIAL HepG2 Assay for human Liver X Receptor (LXR), DR4 submotif (AID 2282929). The conditions noted are these: HepG2 Attagene DR4 cis-reporter, mRNA transcription; actives raise or lower the signal. The procedure, abridged: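 Endogenous factor activity at a DR4 cis-element is read as reporter mRNA in transiently transfected HepG2 cells. Exposure lasts 24 h; transcripts are amplified, fluorescently labelled and sized by capillary electrophoresis, with DMSO as baseline.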

Assay [5] concerns the target Aryl hydrocarbon receptor (Homo sapiens) (UniProt P35869). In words: ATG_Ahr_CIS: Attagene CIS-FACTORIAL HepG2 Assay for human Aryl Hydrocarbon Receptor (Ahr) (AID 2282930). The conditions noted are these: HepG2 AhR cis-factorial reporter transcription; actives raise or lower the signal. Put shortly: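 HepG2 cells transiently transfected with cis-element-driven multiplexed reporter units; endogenous AhR activity read as reporter mRNA 24 h after dosing, via RT-PCR, 6-FAM labelling, HpaI digestion and capillary electrophoresis. Bidirectional fit relative to DMSO.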

Assay [6] in a line: ATG_AP_1_CIS: Attagene CIS-FACTORIAL HepG2 Assay for human Activator Protein 1 (AP-1) (AID 2282931). The conditions noted are these: HepG2 Attagene cis-factorial AP-1 reporter mRNA; actives raise or lower the signal. Put shortly: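 Fluorescence of labelled PCR fragments separated by capillary electrophoresis gives reporter mRNA levels. HepG2 with transfected cis-regulated reporter units, 24 h exposure; DMSO serves as baseline for bidirectional curve fits.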

A short description of assay [7]: ATG_AP_2_CIS: Attagene CIS-FACTORIAL HepG2 Assay for human Activator Protein 2 (AP-2) (AID 2282932). The conditions noted are these: HepG2 AP-2 cis-reporter, Attagene transcription factor profiling; actives raise or lower the signal. Put shortly:
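Read-out: fluorescent reporter mRNA via RT-PCR and capillary electrophoresis, 24 h post-dose in transiently transfected HepG2. Endogenous factors drive cis-promoter reporters; gain or loss of signal fitted bidirectionally against DMSO.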

Assay [8] concerns the target Retinoic acid receptor alpha (Homo sapiens) (UniProt P10276). In words: ATG_DR5_RAR_CIS: Attagene CIS-FACTORIAL HepG2 Assay for human Retinoic Acid Receptor Alpha (RARE), DR5 submotif (AID 2282934). The note with it: HepG2 Attagene cis-factorial RARE DR5 reporter, mRNA; actives raise or lower the signal. Put shortly:
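HepG2 cells transiently transfected with multiplexed reporter units; DR5 cis-element drives reporter through endogenous transcription factors. After 24 h dosing, reporter mRNA quantified by RT-PCR, fluorescent labeling, HpaI digestion and capillary electrophoresis; bidirectional fitting versus DMSO.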

Assay [9] addresses Transcription factor E2F1 (Homo sapiens) (UniProt Q01094). In words: ATG_E2F_CIS: Attagene CIS-FACTORIAL HepG2 Assay for human E2F Transcription Factor 1 (AID 2282935). The note with it: HepG2 Attagene cis-reporter, E2F reporter RNA transcripts; actives raise or lower the signal. Put shortly:
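Transient MRTU transfection of HepG2; 24 h compound exposure; RNA → oligo(dT) RT → PCR → FAM label → HpaI cut → CE fluorescence. Gain/loss of signal fit against DMSO.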

Assay [10] in a line: ATG_E_Box_CIS: Attagene CIS-FACTORIAL HepG2 Assay for human Enhancer Box (E-box) (AID 2282936). The conditions noted are these: HepG2 E-box cis-reporter transcription, actives raise or lower the signal. Put shortly: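 Transiently transfected HepG2, endogenous TF-driven reporters, 24 h dosing. Readout: RT-PCR plus capillary electrophoresis of fluorescent reporter fragments. Gain or loss of signal fitted bidirectionally against DMSO baseline.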

The nature of assay [11]: ATG_M_61_CIS: Attagene CIS-FACTORIAL HepG2 Assay for M61 Transcription Factor (Internal Marker) (AID 2282937). The note with it: HepG2 Attagene CIS-FACTORIAL M61 internal marker reporter; actives raise or lower the signal. Put shortly:
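This endpoint serves as an internal background control within a multiplexed HepG2 cis-reporter panel. Cells are exposed for 24 h; reporter mRNA is amplified, fluorescently labelled and sized by capillary electrophoresis, with DMSO as negative control.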

Assay [12] can be described thus: ATG_EGR_CIS: Attagene CIS-FACTORIAL HepG2 Assay for human Early Growth Response 1 (EGR1) (AID 2282938). The conditions noted are these: HepG2 Attagene CIS-FACTORIAL EGR reporter mRNA; actives raise or lower the signal. Put shortly:
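HepG2, transient MRTU transfection (cis promoters), 24 h compound. RNA → RT (oligo-dT) → PCR → 6-FAM labelling → HpaI cut → CE fluorescence. Bidirectional fit, DMSO baseline.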

Assay [13] in a line: ATG_M_19_CIS: Attagene CIS-FACTORIAL HepG2 Assay for M19 Transcription Factor (Internal Marker) (AID 2282939). The note with it: HepG2 Attagene CIS-FACTORIAL M19 internal marker reporter; actives raise or lower the signal. The procedure, abridged:
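Following a 24 h exposure, RNA from transfected HepG2 cells was reverse-transcribed, PCR-amplified with reporter-specific primers, end-labelled with 6-FAM and HpaI-digested before capillary separation. Values represent gain or loss versus DMSO.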

A short description of assay [14]: ATG_ERE_CIS: Attagene CIS-FACTORIAL HepG2 Assay for Estrogen Response Element (ERE) (AID 2282940). The conditions noted are these: HepG2 ERE cis-reporter, Attagene RNA transcript; actives raise or lower the signal. The procedure, abridged:
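HepG2, transient cis-reporter units, 24 h exposure. RNA isolated, oligo(dT) RT, reporter-specific PCR, FAM extension, HpaI cut, CE detection. Gain/loss-of-signal vs DMSO.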

A short description of assay [15]: ATG_Ets_CIS: Attagene CIS-FACTORIAL HepG2 Assay for human Erythroblast Transformation Specific (ETS) (AID 2282941). The conditions noted are these: HepG2 ETS cis-reporter transcription, actives raise or lower the signal. The procedure, abridged:
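Cis-regulated reporter mRNA induction in HepG2 (transient transfection), 24 h exposure, RT-PCR plus capillary electrophoresis detection; DMSO serves as negative control and baseline.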

Assay [16] concerns the target Hepatocyte nuclear factor 3-beta (Homo sapiens) (UniProt Q9Y261). In words: ATG_FoxA2_CIS: Attagene CIS-FACTORIAL HepG2 Assay for human Forkhead box A2 (FOXA2) (AID 2282942). The note with it: HepG2 cis-reporter transcription factor activity, 24 h; actives raise or lower the signal. Put shortly:
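Cells: HepG2, transient multiplex reporter transfection. Exposure 24 h. Detection: reporter-specific RT-PCR, fluorescent labelling, restriction digest, capillary electrophoresis. Analysis: bidirectional curve fit, DMSO as negative control.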

The nature of assay [17]: ATG_FoxO_CIS: Attagene CIS-FACTORIAL HepG2 Assay for human Forkhead box O (FoxO) (AID 2282943). The conditions noted are these: HepG2 Attagene cis-reporter, FoxO element, mRNA; actives raise or lower the signal. The procedure, abridged:
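HepG2 cells transiently transfected with cis-element-driven reporter units report endogenous FoxO activity. After 24 h chemical exposure, reporter mRNA quantified by RT-PCR, fluorescent labeling, HpaI digestion and capillary electrophoresis; bidirectional fit versus DMSO.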

Assay [18] is described as follows: ATG_GATA_CIS: Attagene CIS-FACTORIAL HepG2 Assay for human GATA Binding Protein (AID 2282944). The note with it: HepG2 GATA cis-element reporter, Attagene multiplex mRNA; actives raise or lower the signal. The procedure, abridged: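 DMSO serves as negative control and baseline for bidirectional fitting of reporter mRNA changes. HepG2 cells bearing transiently transfected cis-promoter reporters were exposed 24 h; transcripts detected via RT-PCR and capillary electrophoresis.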

Assay [19] can be described thus: ATG_GLI_CIS: Attagene CIS-FACTORIAL HepG2 Assay for human Zinc Finger Protein GLI1 (AID 2282945). The note with it: HepG2, Attagene cis-factorial reporter mRNA, GLI element; actives raise or lower the signal. The procedure, abridged: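 Transiently transfected HepG2 cells report endogenous transcription factor activity via cis-element-driven reporter units. After 24 h compound exposure, reporter mRNA was measured by RT-PCR with capillary electrophoresis; bidirectional fitting against DMSO baseline.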

A short description of assay [20]: ATG_BRE_CIS: Attagene CIS-FACTORIAL HepG2 Assay for human Bone Morphogenetic Protein (BMP) Response Element (BRE) (AID 2282933). The note with it: HepG2 BMP response element reporter, Attagene transcription factor profiling; actives raise or lower the signal. Put shortly:
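Gain- or loss-of-signal was derived by bidirectional fitting against DMSO controls. The signal came from reporter mRNA, measured by RT-PCR and capillary electrophoresis, in HepG2 cells transiently carrying multiple reporter units and dosed for 24 h.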

Sequence of CCAAT/enhancer-binding protein beta (Homo sapiens) (P17676 whole entry, looked up): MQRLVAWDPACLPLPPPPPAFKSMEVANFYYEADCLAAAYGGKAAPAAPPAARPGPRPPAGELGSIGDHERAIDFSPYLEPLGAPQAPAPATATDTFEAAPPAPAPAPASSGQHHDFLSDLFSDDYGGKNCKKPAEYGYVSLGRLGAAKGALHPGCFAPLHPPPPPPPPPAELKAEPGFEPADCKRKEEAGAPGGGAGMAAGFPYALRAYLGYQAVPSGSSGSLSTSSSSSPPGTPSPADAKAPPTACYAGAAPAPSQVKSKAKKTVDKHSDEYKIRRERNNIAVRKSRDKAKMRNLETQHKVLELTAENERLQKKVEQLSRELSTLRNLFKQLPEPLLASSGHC
Sequence of Hepatocyte nuclear factor 3-beta (Homo sapiens) (Q9Y261 whole entry, looked up): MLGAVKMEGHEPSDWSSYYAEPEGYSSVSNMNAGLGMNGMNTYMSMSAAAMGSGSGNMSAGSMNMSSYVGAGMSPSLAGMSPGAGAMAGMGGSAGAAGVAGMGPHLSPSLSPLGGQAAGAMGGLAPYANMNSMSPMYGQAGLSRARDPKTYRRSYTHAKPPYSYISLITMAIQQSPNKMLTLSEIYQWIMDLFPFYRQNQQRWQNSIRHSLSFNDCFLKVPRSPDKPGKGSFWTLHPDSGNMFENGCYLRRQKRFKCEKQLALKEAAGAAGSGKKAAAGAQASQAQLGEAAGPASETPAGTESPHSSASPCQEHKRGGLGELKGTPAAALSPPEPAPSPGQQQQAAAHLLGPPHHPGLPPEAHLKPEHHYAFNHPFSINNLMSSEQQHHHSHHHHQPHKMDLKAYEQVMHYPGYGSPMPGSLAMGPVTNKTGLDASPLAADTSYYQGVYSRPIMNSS
Sequence of Transcription factor E2F1 (Homo sapiens) (Q01094 whole entry, looked up): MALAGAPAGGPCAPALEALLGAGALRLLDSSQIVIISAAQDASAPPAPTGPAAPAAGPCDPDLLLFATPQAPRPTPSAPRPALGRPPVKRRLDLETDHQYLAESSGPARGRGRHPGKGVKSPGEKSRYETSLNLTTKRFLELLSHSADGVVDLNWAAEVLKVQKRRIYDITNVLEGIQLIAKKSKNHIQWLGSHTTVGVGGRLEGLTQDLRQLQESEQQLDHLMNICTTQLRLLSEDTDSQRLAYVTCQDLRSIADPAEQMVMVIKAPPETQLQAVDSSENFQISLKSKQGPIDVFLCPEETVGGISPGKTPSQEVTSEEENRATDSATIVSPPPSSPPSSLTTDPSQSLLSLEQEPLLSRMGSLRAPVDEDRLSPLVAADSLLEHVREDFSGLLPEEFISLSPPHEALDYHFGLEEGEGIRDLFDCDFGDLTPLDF
Sequence of Aryl hydrocarbon receptor (Homo sapiens) (P35869 whole entry, looked up): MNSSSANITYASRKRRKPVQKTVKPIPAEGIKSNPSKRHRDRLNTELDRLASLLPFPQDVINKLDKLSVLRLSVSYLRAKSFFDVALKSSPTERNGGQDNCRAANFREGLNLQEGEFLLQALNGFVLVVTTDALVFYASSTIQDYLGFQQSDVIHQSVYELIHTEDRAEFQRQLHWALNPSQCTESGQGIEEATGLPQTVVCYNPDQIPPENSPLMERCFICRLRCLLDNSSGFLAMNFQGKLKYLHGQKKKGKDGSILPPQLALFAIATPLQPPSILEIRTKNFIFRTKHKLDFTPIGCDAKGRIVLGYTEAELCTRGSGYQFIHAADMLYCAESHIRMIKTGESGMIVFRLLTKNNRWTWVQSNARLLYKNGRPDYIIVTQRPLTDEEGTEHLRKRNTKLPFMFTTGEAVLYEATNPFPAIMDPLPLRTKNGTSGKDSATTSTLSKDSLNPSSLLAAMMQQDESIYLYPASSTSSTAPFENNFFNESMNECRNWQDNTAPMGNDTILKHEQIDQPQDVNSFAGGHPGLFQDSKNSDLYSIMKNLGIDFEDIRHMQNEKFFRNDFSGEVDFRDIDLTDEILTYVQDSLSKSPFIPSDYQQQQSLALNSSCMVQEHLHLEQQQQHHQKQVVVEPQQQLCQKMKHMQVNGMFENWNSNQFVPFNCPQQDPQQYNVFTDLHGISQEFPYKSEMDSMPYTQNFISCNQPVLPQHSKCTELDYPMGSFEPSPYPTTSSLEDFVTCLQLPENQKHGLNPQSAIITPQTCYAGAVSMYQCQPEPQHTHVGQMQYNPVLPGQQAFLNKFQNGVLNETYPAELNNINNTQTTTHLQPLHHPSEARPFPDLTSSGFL
Sequence of Retinoic acid receptor alpha (Homo sapiens) (P10276 whole entry, looked up): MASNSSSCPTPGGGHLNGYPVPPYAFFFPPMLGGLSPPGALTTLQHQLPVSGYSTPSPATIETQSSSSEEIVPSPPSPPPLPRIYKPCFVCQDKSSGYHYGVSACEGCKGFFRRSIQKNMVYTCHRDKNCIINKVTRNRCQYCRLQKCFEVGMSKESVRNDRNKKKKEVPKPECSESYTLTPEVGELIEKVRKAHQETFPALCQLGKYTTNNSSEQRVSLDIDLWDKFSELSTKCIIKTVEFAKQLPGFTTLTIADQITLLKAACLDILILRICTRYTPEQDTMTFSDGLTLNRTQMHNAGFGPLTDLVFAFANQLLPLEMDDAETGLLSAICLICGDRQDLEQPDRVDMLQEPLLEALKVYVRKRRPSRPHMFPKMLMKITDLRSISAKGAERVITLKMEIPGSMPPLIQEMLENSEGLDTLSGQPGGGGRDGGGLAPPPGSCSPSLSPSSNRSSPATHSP

Turning to `Cc1ccc(S(=O)(=O)NC(=O)NN2CCCCCC2)cc1`, the compound was classed as inactive in assay [1], in assay [2], in assay [3], in assay [4], in assay [5] and in assay [6]. Further, the compound was classed as inactive in assay [7], in assay [8], in [9], in assay [10], in assay [11] and in assay [12]. The result in assay [13], in [14], in assay [15], in assay [16], in [17] and in [18] was inactive. In [19], the compound was classed as inactive.

Consider `O=S(=O)(O)CCC(F)(F)C(F)(F)C(F)(F)C(F)(F)C(F)(F)C(F)(F)F`, for which the result in assay [1], in assay [2], in [3], in assay [4], in assay [5] and in assay [6] was inactive. The call in [7], in assay [8], in [9], in [10], in [11] and in assay [12] was inactive. Further, the compound was called inactive in assay [13], in assay [14], in assay [15], in [16], in [17] and in [18]. Besides, the result in assay [19] was inactive.

Consider `FC(F)=C(F)C(F)(F)C(F)(F)C(F)(F)C(F)(F)C(F)(F)C(F)(F)F`, for which the outcome in assay [1], in [2], in assay [3], in [4], in assay [5] and in assay [6] was inactive. Moreover, the compound was classed as inactive in assay [7], in assay [8], in assay [10], in assay [11], in [12] and in assay [13]. For the same compound, the compound was classed as inactive in [14], in assay [15], in assay [16], in assay [17] and in assay [19].

Turning to `CCOc1ccc2[nH]cc(C(=O)NCc3ccccc3)c(=O)c2n1`, the outcome in assay [1], in assay [2], in assay [3], in [4], in assay [6] and in assay [7] was inactive. Also, the compound was classed as inactive in assay [8], in assay [10], in [11], in assay [12], in assay [13] and in assay [14]. The compound was classed as inactive in [15], in [16], in assay [17], in assay [18] and in assay [19]. The AC50 in [5] is 4.77 µM (active).

For the compound `C=CN1CCCC1=O`, the compound was called inactive in assay [1], in assay [2], in assay [3], in assay [4], in [5] and in assay [6]. Moreover, the compound was classed as inactive in [7], in assay [20], in [9], in assay [10], in assay [11] and in [12]. Also, the call in assay [13], in assay [14], in [15], in assay [16], in [17] and in assay [19] was inactive.

Regarding `C[C@]12C=CC(=O)C=C1CC[C@H]1[C@@H]3C[C@@H](O)[C@](O)(C(=O)CO)[C@@]3(C)C[C@H](O)[C@@]12F`, the outcome in assay [1], in assay [2], in assay [3], in assay [4], in assay [5] and in assay [6] was inactive. Besides, the compound was called inactive in assay [7], in assay [20], in assay [10], in assay [11], in [12] and in assay [13]. The compound was classed as inactive in assay [15], in assay [16], in assay [17] and in assay [19]. Also, the AC50 in [14] is 17.8 µM (active).

Turning to `CC[C@H](C)C(=O)O[C@H]1C[C@H](O)C=C2C=C[C@H](C)[C@H](CC[C@@H](O)C[C@@H](O)CC(=O)O)[C@H]21`, the outcome in assay [1], in assay [2], in [3], in assay [4], in [6] and in assay [7] was inactive. Also, the call in assay [8], in [9], in assay [10], in [11], in assay [12] and in [13] was inactive. For the same compound, the result in assay [14], in [15], in [16], in assay [17], in assay [18] and in assay [19] was inactive. Besides, the AC50 in [5] is 68.4 µM (active).
